MgrA DNA FP = S. aureus MgrA-DNA binding modulation | inhibition, % (test concentration not listed) | fluorescence polarization | hit rate 0.13% among 84,000; in the data active means inhibition above about 30%, passing the limit was not always enough;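 further: 0% = protein plus DNA without compound and 100% = DNA alone without protein; higher means less MgrA bound to DNA so lower polarization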
Numbers without * were called inactive; + = active, no number. Only a selection was taken, and hits are over-represented in it overall.

SMILES	MgrA DNA FP
N#Cc1c(C(F)(F)F)cc(-c2cccs2)[nH]c1=O	3.2
CC(C)(C)N1CNC(=S)NC1	-3.1
CCOc1cc(/C=C2/C(=O)ON=C2C)cc(Cl)c1OCc1ccc(F)cc1	54.4*
COc1ccc(C2C(C#N)=C(N)OC3=C2C(=O)CC(C)(C)C3)cc1COc1ccccc1Br (configuration not stated)	0.4
COc1ccc(/C=C/C(=O)C2C(=O)COC2=O)cc1OC (configuration not stated)	0.7
CCCc1oc(C(=O)O)cc1CN(CC)CC	-7.3
C=CCNCc1ccc(-c2ccc(OC)c(Cl)c2)o1	-5.1
CCN1C(=O)CC(c2ccc(OC)cc2)Sc2ccccc21 (configuration not stated)	-2.4
CC(C)(Oc1ccc(Cl)cc1)C(=O)NCc1ccc2c(c1)OCO2	0.7
CCOc1cc(/C=C/c2ccccc2OC)cc(=O)c2c(C)oc(C)c12	-0.1
NNC(=O)CS(=O)(=O)Cc1ccc(-c2csnn2)cc1	-5.6
CN1C(=O)/C(=C\C(=O)c2cccs2)c2ccccc21	-2.8
CCOC(=O)[C@@H]1Nc2ccc(C(=O)O)cc2[C@@H]2C=CC[C@H]12	70.7*
COC(=O)C1SCCN1C(=O)c1ccc(Cl)cc1 (configuration not stated)	1.3
COc1ccc(NNC(=O)C(O)(c2cccc(OC)c2)c2cccc(OC)c2)cc1	1.6
O=C(/C=C/c1ccco1)Nc1cccc(NC(=O)/C=C/c2ccco2)n1	7.1
Cc1c(OCC(=O)Nc2ccc(Cl)cc2C(=O)c2ccccc2Cl)ccc2c1OC(C)(C)CC2=O	1.9
O=C1CC(=O)c2ccc3c4c(ccc1c24)C(=O)CC3=O	93.1*
O=C(OCC1c2ccccc2-c2ccccc21)ON1C(=O)CCC1=O	68.4*
N#CC(C#N)=C(N)/C(C#N)=C/c1ccco1	1.2
Cn1c(CNC(=O)c2ccccc2F)nnc1SCC(=O)Nc1nnc(C2CCCCC2)s1	-2.8
Cc1ccccc1NC(=O)N(C)C1CCN(C)CC1	4.9
Cc1ccc(NC(=O)c2ccco2)cc1F	-1.8
O=C(Nc1nc2c(s1)CCCC2)c1ccncc1	41.7*
CCOC(=O)c1ccc2c(c1)C1C=CCC1C(c1ccccc1F)N2 (configuration not stated)	-1.4
O=C(O)CC(c1ccsc1)n1cccc1 (configuration not stated)	0.1

Source: PubChem BioAssay
